Bioassay records (PubChem)
A selection: hits, their analogues and other compounds. The true share with any hit is near 7.9%.
FMDV antiviral = foot and mouth disease virus antiviral activity. FMDV antiviral cell-based qHTS. Potency, µM (titrated, usually from 57.9 µM), without a hit: at the highest dose activity change, negative = inhibition, most hits filed as inhibitors. 1.2% of 410,000 active; calls by dose curve; tested in HEK293T cells; further: read-out not given here; potency means the concentration at half of the fitted maximal effect; nearly all actives have a fitted effect of over 45% in size
Marburg entry inh = inhibitors of Marburg virus binding or cell entry | Marburg virus pseudotyped entry inhibition, cell reporter | Potency, µM (highest dose often 37.8 µM), for inactives: at the top dose activity change, negative = inhibition, most hits filed as inhibitors | 1.8% of 300,000 active | AID 540276; calls by dose curve; tested in HEK293 cells; further: potency means the concentration at half of the fitted maximal effect
Lassa entry inh = Lassa virus entry inhibition; Lassa virus pseudotype entry inhibition, cell reporter; Potency, µM (series often up to 37.9 µM), for the others: top-dose activity change, negative = inhibition, most hits filed as inhibitors; 1.2% of 300,000 active; AID 540256; calls by dose curve; tested in HEK293 cells; further: potency means the concentration at half of the fitted maximal effect; nearly all actives have a fitted effect of over 50% in size
HCMV inh = blocks human cytomegalovirus replication | HFF cells, HCMV-luciferase reporter, 72 h; stronger effect = lower value | activity change, negative = inhibition, % at 57.5 µM | 4.5% of 410,000 active | AID 1259415; in the data active means activity change below about -60%; inconclusive means no clear call, values can overlap the other calls; inactive means above about -39%
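After 16 h attachment at 37C, HFF cells received test compound and HCMV-luciferase (1 PFU/cell); reporter luminescence read 72 h later, data normalized against buffer-only and known inhibitor Salinomycin.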
HCV inhibitor = HCV inhibition; Huh7.5.1 HCVcc-Cre infection, luciferase reporter, 44 h; Potency, µM (series often up to 41.8 µM), for inactives: at the top dose activity change, negative = inhibition, usual class: inhibitors; 3.4% of 340,000 active; AID 651820; active means well fitted inhibition curve with a large enough effect; inconclusive means small, poorly fitted or top-dose-only effect, or another doubt; inactive means no such curve, though single readings can be large or run the other way; further: potency means the concentration at half of the fitted maximal effect
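1,000 cells/well; 4 h culture; + compound; + HCVcc-Cre (~0.5 moi); 44 h; luciferase substrate, RT 15 min; read 15 sec.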
* = called active by the depositor; [ ] = remark or other dose. On the % scale 0 is the no-effect control and ±100 the full control effect.

CC(C)n1c(CN(C)Cc2ccccc2)nc2c1c(=O)n(C)c(=O)n2C was read as FMDV antiviral 18µM*, Marburg entry inh inconclusive, Lassa entry inh inconclusive, HCMV inh -89* and HCV inhibitor inconclusive.
CCCCn1c(N)c(N(CCOC)C(=O)CSc2ccccc2C)c(=O)[nH]c1=O was read as FMDV antiviral 3%, Marburg entry inh 8%, Lassa entry inh 0%, HCMV inh 1 and HCV inhibitor 16%.
Nc1ccc(C(=O)Oc2ccccc2)c(O)c1 was read as FMDV antiviral 54%.
C=C[C@H](C)[C@](C)(O)c1ccccc1 was read as Marburg entry inh 19%[14.2 µM].
`Cc1ccc(S(=O)(=O)N2CCC[C@H]2C(=O)OC(C)C(=O)Nc2ncc(Cl)cc2Cl)cc1` (stereo not given in full) gave FMDV antiviral 11%, Marburg entry inh -10%, Lassa entry inh -13%, HCMV inh 29 and HCV inhibitor -10%.
`O=C(COC(=O)CCc1c[nH]c2ccccc12)NC(c1ccccc1)c1ccccc1` gave FMDV antiviral -24%, Marburg entry inh 4%, Lassa entry inh 13%, HCMV inh 42 and HCV inhibitor 26%.
For COc1cccc2c1C(=O)c1c(O)c3c(c(O)c1C2=O)C[C@@](O)(C(=O)CO)C[C@@H]3O[C@H]1C[C@H](N)[C@@H](O)[C@H](C)O1 the results were FMDV antiviral -5% and HCV inhibitor inconclusive.
CCOc1ccc(/C=N/Nc2cc(=O)n(C)c(=O)n2C)cc1 was read as FMDV antiviral 6%, Marburg entry inh 19%, Lassa entry inh inconclusive, HCMV inh -16 and HCV inhibitor 3%.
`N#Cc1c(-c2ccc3c(c2)OCO3)csc1N` gave FMDV antiviral 20%, Marburg entry inh 6%, Lassa entry inh 14%, HCMV inh 5 and HCV inhibitor 8.9µM*.
For COc1ccc(-n2c(C)nc3sc4c(c3c2=O)CCC4)cc1 the results were FMDV antiviral 0%, Marburg entry inh -10%[46.1 µM], Lassa entry inh -14%, HCMV inh -2 and HCV inhibitor 0%.
Screening Nc1nc2c(nnn2C2CC(O)C(CO)O2)c(=O)[nH]1 (stereo not given) returned FMDV antiviral -6% and HCMV inh -12.
`Nc1ccc(O)cc1C(=O)OCC(=O)c1ccc(C2CCCCC2)cc1` gave FMDV antiviral inconclusive, Marburg entry inh inconclusive, Lassa entry inh inconclusive, HCMV inh -95* and HCV inhibitor inconclusive.
CC(C)NS(=O)(=O)c1ccc(OCC(=O)N2CCN(Cc3ccc4c(c3)OCO4)CC2)c(Cl)c1 was read as FMDV antiviral inconclusive, Marburg entry inh inconclusive, Lassa entry inh inconclusive, HCMV inh -68* and HCV inhibitor 11µM*.
For CCn1cc(C(=O)Nc2ccc(C(C)C)cc2)c2cc(OC)c(OC)cc2c1=O the results were FMDV antiviral inconclusive, Marburg entry inh inconclusive, Lassa entry inh -18%[46.1 µM] and HCMV inh inconclusive.
`O[C@H]1CN(CC2CCCCC2)[C@@H](c2ccc(Cl)cc2)C[C@@H]1n1cc(C2CC2)nn1` gave FMDV antiviral inconclusive and HCMV inh -71*.
For COC(=O)[C@H]1CC(=O)N[C@@H]1c1ccc(OC(C)C)c(OC)c1 the results were HCMV inh -3.
Cn1c(=O)c2c(nc(CN3CCC(Cc4ccccc4)CC3)n2CCN2CCOCC2)n(C)c1=O was read as FMDV antiviral 0%, Marburg entry inh 11%, Lassa entry inh 10µM*, HCMV inh 32 and HCV inhibitor -15%.
Cc1ccc(NC(=O)CSc2nnc(CSc3nc(C)cc(C)n3)n2Cc2ccco2)c(C)c1 was read as FMDV antiviral 13%, Marburg entry inh 7%, Lassa entry inh 2%, HCMV inh 58 and HCV inhibitor 11µM*.
Screening Cc1ccc(/C=C2/Sc3ccc(C(=O)NCCN4CCOCC4)cc3NC2=O)cc1 returned FMDV antiviral -4%, HCMV inh 0 and HCV inhibitor 0%.
For O=C(Nc1cc2c(cc1C(=O)c1ccccc1Cl)OCCO2)c1ccccc1 the results were FMDV antiviral -21%, Lassa entry inh 16%[46.1 µM] and HCMV inh inconclusive.
`O=C(Nc1ccc2c(c1)OCO2)c1ccc(Cl)cc1Cl` gave FMDV antiviral -8%, Marburg entry inh 6.3µM*, Lassa entry inh inconclusive, HCMV inh 108 and HCV inhibitor -22%.
For COc1ccccc1-c1cc2nc(C)c(CCC(=O)Nc3cc(C)ccc3C)c(C)n2n1 the results were FMDV antiviral -14%, Marburg entry inh -8%[46.1 µM], Lassa entry inh 3%[46.1 µM] and HCMV inh -5.
`Cc1ccn(CCC(=O)N2CCOc3ccc(C(O)C4CCCCC4)cc3C2)n1` (stereo not given) gave FMDV antiviral -8%.
Screening O=C(O)c1cn(C2CC2)c2cc(N3CCNCC3)c(F)cc2c1=O returned FMDV antiviral -7%.
`COc1ccccc1C(=O)Nc1nc2ccccc2s1` gave FMDV antiviral 1.8µM*, HCMV inh -99* and HCV inhibitor inconclusive.
Screening O=Nc1c(O)n(Cc2c(Cl)cccc2Cl)c2ccccc12 returned FMDV antiviral inconclusive, Marburg entry inh inconclusive, Lassa entry inh -1%, HCMV inh -79* and HCV inhibitor 0%.
For C#CC(=O)N(c1ccc(OC)cc1OC)C(C(=O)NC1CCCC1)c1cccs1 (stereo not given) the results were FMDV antiviral inconclusive, Marburg entry inh inconclusive, Lassa entry inh inconclusive, HCMV inh -99* and HCV inhibitor 1.3µM*.
Screening CCC(C)NC(=O)CSc1nc2cc3c(cc2c(=O)n1CCCCCC(=O)NCc1ccc2c(c1)OCO2)OCO3 (stereo not given) returned FMDV antiviral -2%, Lassa entry inh 3%[46.1 µM] and HCMV inh -26.
COc1cccc2[nH]c3ccccc3c(=O)c12 was read as FMDV antiviral 0% and HCV inhibitor -4%.
For Cc1ccc(S(=O)(=O)NCc2cccnc2)cc1C the results were FMDV antiviral 36%, Marburg entry inh inconclusive, Lassa entry inh 25%[46.1 µM], HCMV inh -86* and HCV inhibitor 3%.
Screening CCc1ccc(NC(=O)c2sc3nc(C)nc(N4CCN(c5ccccn5)CC4)c3c2C)cc1 returned FMDV antiviral 2.2µM*, Marburg entry inh 10µM*, Lassa entry inh 12%[46.1 µM], HCMV inh inconclusive and HCV inhibitor 1%.
For CN(C)S(=O)(=O)c1ccc(Cl)c(C(=O)NC2CCN(Cc3ccccc3)C2)c1 (stereo not given) the results were FMDV antiviral -9%, Marburg entry inh -23%[46.1 µM], Lassa entry inh 2%, HCMV inh 5 and HCV inhibitor -10%.
For Nc1ccc(O)cc1C(=O)OCC(=O)C12CC3CC(CC(C3)C1)C2 the results were FMDV antiviral -22%, Marburg entry inh 28%, Lassa entry inh 11%, HCMV inh 4 and HCV inhibitor 12%.
COc1ccc(NC(=O)c2ccc(NC(=O)N3CCSc4ncccc43)cc2)cc1 was read as FMDV antiviral inconclusive, Lassa entry inh inconclusive and HCMV inh 47.
